# Test results from PubChem BioAssay (NCI).
# About 79,000 compounds went through this panel and 15% of them were active in at least one assay; those are over-represented in the sample as a whole. A number with no mark means an inactive call. Active and inactive are the calls of the source. Cut-off read from the data, not from the text of the source: active = growth inhibition above about 70%; inactive = the rest.
# What was measured:
# [1] = NCI Yeast Anticancer Drug Screen. Data for the wt1 strain (AID 149);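 note: 0% = growth of vehicle-treated wt1 cultures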; conditions: S. cerevisiae wt1 strain (SPY 50644) growth inhibition, hits give high values
# In short: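 Measured: growth of wt1 yeast under compound versus vehicle treatment, reported as inhibition.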
# [2] = NCI Yeast Anticancer Drug Screen. Data for the rad50EPP+ strain (AID 151);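 note: 0% = growth of vehicle-treated control cultures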; conditions: S. cerevisiae rad50 mutant strain, hits give high values
# In short: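 Genetically defined yeast (rad50EPP+, DNA damage repair alteration) is grown with compound, and inhibition of growth is expressed relative to vehicle-treated controls.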
# [3] = NCI Yeast Anticancer Drug Screen. Data for the mgt1 strain (AID 153); conditions: S. cerevisiae mgt1 mutant growth inhibition, hits give high values
# In short: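 In the mgt1 strain, test compounds were added and growth inhibition was determined relative to vehicle-treated controls.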
# [4] = NCI Yeast Anticancer Drug Screen. Data for the rad50 strain (AID 155);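 note: 0% = growth of vehicle-only cultures of the same strain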; conditions: S. cerevisiae rad50 strain growth inhibition, hits give high values
# In short: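 Growth of the mutant yeast was measured after compound exposure and referenced to vehicle-treated cultures.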
# [5] = NCI Yeast Anticancer Drug Screen. Data for the mec2-1 strain (AID 157); conditions: S. cerevisiae mec2-1 strain, hits give high values
# In short: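 Each compound was tested on mec2-1 yeast, a strain altered in DNA damage repair or cell cycle control. Growth inhibition is reported relative to vehicle.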
# [6] = NCI Yeast Anticancer Drug Screen. Data for the rad14 strain (AID 159);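 note: 0% = growth of vehicle-treated control cultures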; conditions: S. cerevisiae rad14 strain growth inhibition, hits give high values
# In short: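 Here, inhibition of yeast growth was measured after compound exposure, using a strain with a genetic defect in DNA damage repair and vehicle-treated cultures as the reference.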
# [7] = NCI Yeast Anticancer Drug Screen. Data for the sgs1 mgt1 strain (AID 161);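 note: 0% = growth of cultures given vehicle only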; conditions: S. cerevisiae sgs1 mgt1 strain, hits give high values
# In short: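 Mutant yeast exposed to compound; growth scored against vehicle-only wells.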
# [8] = NCI Yeast Anticancer Drug Screen. Data for the CLN2oe strain (AID 163);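 note: 0% = growth of vehicle-only control cultures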; conditions: S. cerevisiae CLN2oe strain, hits give high values
# In short: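 First, the altered yeast strain was treated with each compound; second, its growth was measured; finally, inhibition was derived by comparison with vehicle controls.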
# [9] = NCI Yeast Anticancer Drug Screen. Data for the cln2 rad14 strain (AID 165);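 note: 0% = growth equal to vehicle treated cultures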; conditions: S. cerevisiae cln2 rad14 strain, hits give high values
# In short: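 Test compounds were added to cln2 rad14 yeast cultures; inhibition of growth was then determined by comparison with vehicle treatment.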
# [10] = NCI Yeast Anticancer Drug Screen. Data for the bub3 strain (AID 167); conditions: S. cerevisiae bub3 mutant strain, hits give high values
# In short: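 Whole-cell yeast assay. The mutant strain was incubated with compounds, and growth inhibition was determined by comparison with vehicle-treated cells.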
# [11] = NCI Yeast Anticancer Drug Screen. Data for the wt2 strain (AID 169);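 note: 0% = growth of vehicle-treated yeast cultures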; conditions: S. cerevisiae wt2 strain growth inhibition, hits give high values
# In short: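 The panel's yeast strains carry defined changes in DNA repair or cell cycle genes. Each strain is grown with compound, and growth loss is scored relative to vehicle.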
# [12] = NCI Yeast Anticancer Drug Screen. Data for the mlh1 strain (AID 171);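 note: 0% = growth of vehicle-treated control cultures of the same strain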; conditions: S. cerevisiae mlh1 strain growth inhibition, hits give high values
# In short: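 Inhibition values reflect reduced yeast growth in the presence of compound, referenced to vehicle controls, using a strain chosen for its alteration in DNA repair or cell cycle control.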
# [13] = NCI Yeast Anticancer Drug Screen. Data for the mlh1 rad18 strain (AID 175); conditions: S. cerevisiae mlh1 rad18 strain growth inhibition, hits give high values
# In short: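 Inhibition values reflect reduced growth of mutant yeast versus vehicle-treated controls following compound exposure; the mutations affect DNA damage repair.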
# [14] = NCI Yeast Anticancer Drug Screen. Data for the rad18 strain (AID 177); conditions: S. cerevisiae rad18 mutant growth inhibition, hits give high values
# In short: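 Steps: expose repair-mutant yeast to compound; measure growth; express as inhibition relative to vehicle control.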
# [15] = NCI Yeast Anticancer Drug Screen. Data for the sgs1 strain (AID 173);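 note: 0% = growth of vehicle-only control cultures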; conditions: S. cerevisiae sgs1 mutant, hits give high values
# In short: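 Vehicle-treated cultures served as reference for growth inhibition of a yeast strain altered in DNA damage repair or cell cycle control after compound exposure.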
# [16] = at 5.0 µM (retest, dose inferred, filed as 0.5)
# [17] = at 50.0 µM (retest, dose inferred, filed as 5.0)
smiles,measurement,setting,value
O=C1c2ccccc2C(=O)c2c(NC3CCCCC3)ccc(Nc3ccc(S(=O)(=O)O)cc3)c21,growth inhibition,[1]; at 1.2 µM,-1%
same,growth inhibition,[1]; at 3.7 µM,-5%
same,growth inhibition,[1]; at 11.0 µM,-7%
same,growth inhibition,[1]; at 33.0 µM,10%
same,growth inhibition,[1]; at 100.0 µM,33%
same,growth inhibition,[2]; at 1.2 µM,-2%
same,growth inhibition,[2]; at 3.7 µM,5%
same,growth inhibition,[2]; at 11.0 µM,56%
same,growth inhibition,[2]; at 33.0 µM,80% (active)
same,growth inhibition,[2]; at 100.0 µM,63%
same,growth inhibition,[3]; at 1.2 µM,-2%
same,growth inhibition,[3]; at 3.7 µM,-1%
same,growth inhibition,[3]; at 11.0 µM,-2%
same,growth inhibition,[3]; at 33.0 µM,81% (active)
same,growth inhibition,[3]; at 100.0 µM,68%
same,growth inhibition,[4]; at 1.2 µM,0%
same,growth inhibition,[4]; at 3.7 µM,-2%
same,growth inhibition,[4]; [16],8%
same,growth inhibition,[4]; at 11.0 µM,9%
same,growth inhibition,[4]; at 33.0 µM,27%
same,growth inhibition,[4]; [17],62%
same,growth inhibition,[4]; at 50.0 µM,79.2% (active)
same,growth inhibition,[4]; at 100.0 µM,44%
same,growth inhibition,[5]; at 1.2 µM,1%
same,growth inhibition,[5]; at 3.7 µM,-5%
same,growth inhibition,[5]; [16],-14%
same,growth inhibition,[5]; at 11.0 µM,-5%
same,growth inhibition,[5]; at 33.0 µM,14%
same,growth inhibition,[5]; [17],59%
same,growth inhibition,[5]; at 50.0 µM,77% (active)
same,growth inhibition,[5]; at 100.0 µM,48%
same,growth inhibition,[6]; at 1.2 µM,2%
same,growth inhibition,[6]; at 3.7 µM,-4%
same,growth inhibition,[6]; at 11.0 µM,2%
same,growth inhibition,[6]; at 33.0 µM,48%
same,growth inhibition,[6]; at 100.0 µM,71% (active)
same,growth inhibition,[7]; [16],-13%
same,growth inhibition,[7]; [17],85% (active)
same,growth inhibition,[7]; at 50.0 µM,77.2% (active)
same,growth inhibition,[8]; at 1.2 µM,-5%
same,growth inhibition,[8]; at 3.7 µM,4%
same,growth inhibition,[8]; at 11.0 µM,-5%
same,growth inhibition,[8]; at 33.0 µM,1%
same,growth inhibition,[8]; at 100.0 µM,18%
same,growth inhibition,[9]; [16],-13%
same,growth inhibition,[9]; [17],-4%
same,growth inhibition,[9]; at 50.0 µM,59%
same,growth inhibition,[10]; at 1.2 µM,-2%
same,growth inhibition,[10]; at 3.7 µM,-4%
same,growth inhibition,[10]; [16],6%
same,growth inhibition,[10]; at 11.0 µM,5%
same,growth inhibition,[10]; at 33.0 µM,36%
same,growth inhibition,[10]; [17],46%
same,growth inhibition,[10]; at 50.0 µM,70.3% (active)
same,growth inhibition,[10]; at 100.0 µM,30%
same,growth inhibition,[11]; at 1.2 µM,-3%
same,growth inhibition,[11]; at 3.7 µM,-4%
same,growth inhibition,[11]; at 11.0 µM,5%
same,growth inhibition,[11]; at 33.0 µM,80% (active)
same,growth inhibition,[11]; at 100.0 µM,62%
same,growth inhibition,[12]; at 1.2 µM,-2%
same,growth inhibition,[12]; at 3.7 µM,-3%
same,growth inhibition,[12]; at 11.0 µM,5%
same,growth inhibition,[12]; at 33.0 µM,50%
same,growth inhibition,[12]; at 100.0 µM,71% (active)
same,growth inhibition,[13]; [16],5%
same,growth inhibition,[13]; [17],72% (active)
same,growth inhibition,[13]; at 50.0 µM,82.9% (active)
same,growth inhibition,[14]; at 1.2 µM,-2%
same,growth inhibition,[14]; at 3.7 µM,-13%
same,growth inhibition,[14]; at 11.0 µM,-1%
same,growth inhibition,[14]; at 33.0 µM,40%
same,growth inhibition,[14]; at 100.0 µM,46%
Cc1c(C(Cc2ccccc2N(C)C(=O)/C=C\C(=O)O)c2c[nH]c3ccccc23)c2ccccc2n1C (stereo unspecified),growth inhibition,[1]; at 1.2 µM,-3%
same,growth inhibition,[1]; at 3.7 µM,-6%
same,growth inhibition,[1]; at 11.0 µM,-7%
same,growth inhibition,[1]; at 33.0 µM,0%
same,growth inhibition,[1]; at 100.0 µM,40%
same,growth inhibition,[2]; at 1.2 µM,-6%
same,growth inhibition,[2]; at 3.7 µM,-4%
same,growth inhibition,[2]; at 11.0 µM,-6%
same,growth inhibition,[2]; at 33.0 µM,-6%
same,growth inhibition,[2]; at 100.0 µM,4%
same,growth inhibition,[3]; at 1.2 µM,-3%
same,growth inhibition,[3]; at 3.7 µM,-3%
same,growth inhibition,[3]; at 11.0 µM,-2%
same,growth inhibition,[3]; at 33.0 µM,5%
same,growth inhibition,[3]; at 100.0 µM,65%
same,growth inhibition,[4]; at 1.2 µM,1%
same,growth inhibition,[4]; at 3.7 µM,-2%
same,growth inhibition,[4]; [16],-12%
same,growth inhibition,[4]; at 11.0 µM,-9%
same,growth inhibition,[4]; at 33.0 µM,8%
same,growth inhibition,[4]; [17],-12%
same,growth inhibition,[4]; at 50.0 µM,87.8% (active)
same,growth inhibition,[4]; at 100.0 µM,37%
same,growth inhibition,[5]; at 1.2 µM,-2%
same,growth inhibition,[5]; at 3.7 µM,-4%
same,growth inhibition,[5]; [16],8%
same,growth inhibition,[5]; at 11.0 µM,-5%
same,growth inhibition,[5]; at 33.0 µM,2%
same,growth inhibition,[5]; [17],8%
same,growth inhibition,[5]; at 50.0 µM,86.8% (active)
same,growth inhibition,[5]; at 100.0 µM,51%
same,growth inhibition,[6]; at 1.2 µM,-3%
same,growth inhibition,[6]; at 3.7 µM,-11%
same,growth inhibition,[6]; at 11.0 µM,-14%
same,growth inhibition,[6]; at 33.0 µM,-13%
same,growth inhibition,[6]; at 100.0 µM,33%
same,growth inhibition,[7]; [16],-16%
same,growth inhibition,[7]; [17],-16%
same,growth inhibition,[7]; at 50.0 µM,86.9% (active)
same,growth inhibition,[8]; at 1.2 µM,-11%
same,growth inhibition,[8]; at 3.7 µM,-2%
same,growth inhibition,[8]; at 11.0 µM,-9%
same,growth inhibition,[8]; at 33.0 µM,-4%
same,growth inhibition,[8]; at 100.0 µM,42%
same,growth inhibition,[9]; [16],38%
same,growth inhibition,[9]; [17],38%
same,growth inhibition,[9]; at 50.0 µM,88.1% (active)
same,growth inhibition,[10]; at 1.2 µM,-9%
same,growth inhibition,[10]; at 3.7 µM,-6%
same,growth inhibition,[10]; [16],-6%
same,growth inhibition,[10]; at 11.0 µM,4%
same,growth inhibition,[10]; at 33.0 µM,6%
same,growth inhibition,[10]; [17],-6%
same,growth inhibition,[10]; at 50.0 µM,85.5% (active)
same,growth inhibition,[10]; at 100.0 µM,30%
same,growth inhibition,[11]; at 1.2 µM,-3%
same,growth inhibition,[11]; at 3.7 µM,-4%
same,growth inhibition,[11]; at 11.0 µM,-5%
same,growth inhibition,[11]; at 33.0 µM,3%
same,growth inhibition,[11]; at 100.0 µM,49%
same,growth inhibition,[12]; at 1.2 µM,-7%
same,growth inhibition,[12]; at 3.7 µM,-6%
same,growth inhibition,[12]; at 11.0 µM,-7%
same,growth inhibition,[12]; at 33.0 µM,4%
same,growth inhibition,[12]; at 100.0 µM,62%
same,growth inhibition,[15]; at 1.2 µM,-5%
same,growth inhibition,[15]; at 3.7 µM,-4%
same,growth inhibition,[15]; at 11.0 µM,-3%
same,growth inhibition,[15]; at 33.0 µM,7%
same,growth inhibition,[15]; at 100.0 µM,46%
same,growth inhibition,[13]; [16],-9%
same,growth inhibition,[13]; [17],-9%
same,growth inhibition,[13]; at 50.0 µM,78% (active)
same,growth inhibition,[14]; at 1.2 µM,-14%
same,growth inhibition,[14]; at 3.7 µM,-14%
same,growth inhibition,[14]; at 11.0 µM,-8%
same,growth inhibition,[14]; at 33.0 µM,0%
same,growth inhibition,[14]; at 100.0 µM,42%
